FBPA coupling cs – inhibits coupling enzyme system, counter-screen for aldolase hits. 290,000 tested, 0.67% active. activity change, negative = inhibition, % at 58.2 µM, hits read low. coupling enzyme system counterscreen, AmpLite Red fluorescence. AID 2472; in the data active means activity change below about -30%
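First, compound is pin-transferred into glyceraldehyde-3-phosphate coupling-enzyme reagent at 57.5 uM final and held 10 min at RT. Next, substrate, coupling system and AmpLite Red are added. After 20 min RT, fluorescence (525/598 nm) is read.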
Tau ThT inhib – inhibitors of human tau fibril formation, thioflavin T binding | P10636 | recombinant tau K18 P301L, heparin-induced fibrillization, ThT fluorescence | Potency, µM (series often up to 57.4 µM), most hits filed as inhibitors | 270,000 tested, 2.1% active | AID 1460; further: nearly all actives have a fitted effect of over 55% in size
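Aggregation was driven by heparin (20 uM final) acting on recombinant tau […] bearing P301L in 100 mM sodium acetate pH 7; fibrils were detected with Thioflavin T.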
Tau FP inhib – blocks human tau fibril formation measured by polarization. 280,000 tested, 0.39% active. AID 1468. Potency, µM (series often up to 57.7 µM), most hits filed as inhibitors. K18 P301L tau heparin fibrillization, Alexa594 FP, 6 h; further: nearly all actives have a fitted effect of over 55% in size
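Compound effects on tau fibrillization are measured by Alexa 594 fluorescence polarization (ex 555, em 632 nm). K18 P301L tau is used at 15 uM with 0.24 uM labeled tracer, and 20 uM heparin induces aggregation over 6 hr at 37 C.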
USP1 inh – USP1/UAF1 (human) deubiquitinase inhibition. O94782. recombinant USP1/UAF1, Ub-Rhodamine cleavage fluorescence. Potency, µM (titrated, usually from 57.1 µM), most hits filed as inhibitors. 390,000 tested, 0.23% active. AID 743255; further: nearly all actives have a fitted effect of over 60% in size
Target sequence (O94782 whole entry, looked up): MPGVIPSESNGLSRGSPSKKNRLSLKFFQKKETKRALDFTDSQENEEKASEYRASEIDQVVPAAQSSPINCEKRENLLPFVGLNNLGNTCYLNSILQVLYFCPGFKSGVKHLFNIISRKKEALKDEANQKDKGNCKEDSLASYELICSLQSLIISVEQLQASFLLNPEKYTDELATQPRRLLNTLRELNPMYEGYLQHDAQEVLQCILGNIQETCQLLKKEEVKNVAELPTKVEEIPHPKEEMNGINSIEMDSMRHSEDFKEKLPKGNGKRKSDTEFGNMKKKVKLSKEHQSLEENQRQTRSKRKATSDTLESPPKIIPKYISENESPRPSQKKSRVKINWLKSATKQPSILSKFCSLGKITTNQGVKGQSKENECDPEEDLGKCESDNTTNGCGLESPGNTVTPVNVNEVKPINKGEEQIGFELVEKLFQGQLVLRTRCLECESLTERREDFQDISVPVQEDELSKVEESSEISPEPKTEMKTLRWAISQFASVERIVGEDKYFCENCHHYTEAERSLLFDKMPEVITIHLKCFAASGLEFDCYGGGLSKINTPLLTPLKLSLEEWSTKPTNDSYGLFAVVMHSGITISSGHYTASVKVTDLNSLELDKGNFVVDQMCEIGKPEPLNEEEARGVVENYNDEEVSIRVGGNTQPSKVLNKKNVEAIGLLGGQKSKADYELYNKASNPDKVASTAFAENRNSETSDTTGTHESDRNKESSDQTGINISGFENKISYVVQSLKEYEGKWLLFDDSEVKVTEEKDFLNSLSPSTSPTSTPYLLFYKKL
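High-throughput fluorogenic screen: 1nM USP1/UAF1 complex, Ub-Rho substrate 150nM final, 50mM HEPES pH 7.8 with 0.5mM EDTA, 0.1 mg/ml BSA, 1mM TCEP and 0.01% Tween-20.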
Tau fluor counter – counter-screen for tau fibril formation inhibitors; tau K18 P301L Alexa594 fluorescence, heparin fibrillization; AID 1463; Potency, µM (series often up to 57.7 µM); 280,000 tested, 0.93% active; further: nearly all actives have a fitted effect of over 55% in size
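Human tau K18 P301L (15 uM unlabeled, 0.24 uM Alexa 594-labeled) in 100 mM sodium acetate pH 7 with 20 uM heparin, 6 hr at 37 C. ThT 30 uM added, 1 hr ambient; Alexa 594 FP and total fluorescence read at 555/632 nm.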
Each line names hits and unclear results; the compound was inactive in the other large screens; [ ] = remark or other dose. Rows were chosen to be rich in hits. Some 2.3% of all compounds tested hit in one or more screens of this group. Unless noted, the call rests on the fitted dose curve; in most records, active means well fitted curve in the direction sought with a large enough effect; inconclusive means small, poorly fitted or top-dose-only effect, or another doubt; inactive means no such curve, though single readings can be large; an effect the other way counts as inactive or inconclusive.

Cc1cc[n+](-c2[nH]c(=O)sc2/C=N/N=C(\[O-])CCn2c3ccccc3c3ccccc32)cc1	Tau ThT inhib 28µM, Tau FP inhib inconclusive, Tau fluor counter inconclusive
CC(=O)NCC(=O)OCc1ccc([N+](=O)[O-])cc1	none
CS(=O)(=O)c1cccc(-c2nnc(NC(=O)c3ccc4c(c3)OCCO4)o2)c1	none (no result: FBPA coupling cs)
Cc1c(/C(O)=C2\C(=O)C(=O)N(CCCN(C)C)C2c2ccco2)cnn1-c1ccccc1 (centres undefined)	none (no result: FBPA coupling cs, Tau ThT inhib, Tau FP inhib, Tau fluor counter)
COc1ccccc1/C=C/c1nc(C#N)c(NCCc2ccccc2)o1	Tau ThT inhib inconclusive, Tau FP inhib inconclusive, Tau fluor counter 3.5µM[quencher] (no result: FBPA coupling cs)
CN(C)CC(=O)c1c(N)n(Cc2ccccc2)c(=O)n(C)c1=O	none
O=C(NCc1ccccc1Cl)C1CCN(S(=O)(=O)c2ccc(N3CCCC3=O)cc2)CC1	none (no result: FBPA coupling cs, Tau ThT inhib, Tau FP inhib, Tau fluor counter)
O=C(O)c1ccc(C2CCCCC2)cn1	FBPA coupling cs -49
Cc1cc(CNCc2c(C(=O)N3CCCCCCC3)nc3ccc(Cl)cn23)nn1C	none
COc1ccccc1C(=O)NNC(=S)NC(=O)c1sc2ccccc2c1Cl	Tau ThT inhib 7.08µM
COc1ccc(-c2nc(-c3cccs3)c(-c3cccs3)[nH]2)cc1O	Tau ThT inhib 12.6µM, Tau fluor counter 12.6µM[quencher]
O=C1/C(=C/c2ccc(F)cc2)SC(=S)N1Nc1ncc(C(F)(F)F)cc1Cl	Tau ThT inhib inconclusive
Cc1ccccc1-n1ncc2c1CC(C)(C)CC2NC(=O)c1cn[nH]c1C (centres undefined)	none (no result: FBPA coupling cs, Tau ThT inhib, Tau FP inhib, Tau fluor counter)
Cc1nn(-c2ccccc2)c2c1C(c1ccncc1)C(C#N)=C(N)O2 (centres undefined)	Tau ThT inhib inconclusive, Tau FP inhib inconclusive
Cn1cc(/C=C2\SC(=S)N(NC(=O)c3cccc(Cl)c3)C2=O)c2ccccc21	Tau ThT inhib inconclusive, USP1 inh inconclusive
CCOC(=O)Cc1csc(NC(=O)c2sc3nc4cc(C)ccc4cc3c2N)n1	Tau ThT inhib 2.5µM, Tau fluor counter inconclusive
CCn1c(/C=C/c2c[nH]c3ccccc23)nc2ccccc2c1=O	Tau FP inhib inconclusive
CCOc1cc(/C=C/c2ccc3cccc([N+](=O)[O-])c3n2)ccc1OCC(=O)N(C)C	Tau ThT inhib 7.1µM
CC(=O)c1ccc(OC(=O)c2c(-c3ccccc3Cl)noc2C)cc1	none (no result: FBPA coupling cs)
Cc1cc(C)c(S(=O)(=O)/N=C2/C=C(SCC(=O)O)C(=O)c3ccccc32)cc1C	FBPA coupling cs -46, Tau ThT inhib 7.1µM, Tau FP inhib 10µM, USP1 inh 25µM, Tau fluor counter inconclusive
CCNc1ccc(Br)cc(C(=O)/C=C/c2ccc3c(c2)OCO3)c1=O	Tau ThT inhib 11.2µM, Tau FP inhib inconclusive, Tau fluor counter inconclusive
Oc1c(N=Nc2ccccc2)sc2ccccc12	Tau ThT inhib 2.5µM
C/C(Cn1cnc([N+](=O)[O-])n1)=N\NC(=O)c1ccccc1O	none
Cc1cc(Nc2cccc(Cl)c2)nc2ccc(NC(=O)c3cccnc3)cc12	Tau ThT inhib inconclusive, Tau fluor counter 7.94µM[quencher] (no result: FBPA coupling cs)
COc1cccc(C(=O)NCCSc2c(-c3ccc(F)cc3)[nH]c3ccccc23)c1OC	USP1 inh inconclusive, Tau fluor counter 5.01µM[quencher] (no result: FBPA coupling cs)
CN(C)c1ccc(/C=N/NC(=S)NCc2ccco2)cc1	Tau ThT inhib inconclusive
S=c1[nH]cc2cnccn12	none (no result: FBPA coupling cs, Tau ThT inhib, Tau FP inhib, Tau fluor counter)
N#C/C(=N\Nc1ccc(Cl)cc1)C(=O)c1ccccc1	Tau ThT inhib 14µM, Tau fluor counter inconclusive
O=C1N=C(N2CCOCC2)S/C1=C/c1cccs1	none
O=C1CN(CC(=O)N2CCCCC2)c2ccccc2O1	Tau ThT inhib 28µM, Tau FP inhib inconclusive, USP1 inh inconclusive, Tau fluor counter inconclusive
CCN(CC)c1nc2c3c(nc4c(c3c1C#N)CC(=O)N4c1ccc(Cl)cc1)NC(C)=N2	Tau ThT inhib 16µM, Tau FP inhib inconclusive, Tau fluor counter inconclusive
COc1ccc(-c2[nH]c3ccccc3c2SCCNC(=O)c2ccc(S(=O)(=O)N(C)C)cc2)cc1	Tau fluor counter 3.98µM[quencher] (no result: FBPA coupling cs)
CCOC(=O)C1CCN(S(=O)(=O)c2cc(C(=O)N3CCCCC3)ccc2OC)CC1	none (no result: FBPA coupling cs, Tau ThT inhib, Tau FP inhib, Tau fluor counter)
O=C1CCCC2=C1C(c1ccccc1)C1C(=O)c3ccccc3C1=N2 (centres undefined)	none
O=C(CN1C(=O)COc2ccccc21)N1CCCC1	none (no result: Tau ThT inhib, Tau FP inhib, Tau fluor counter)

Source: PubChem (National Center for Advancing Translational Sciences (NCATS))
